# Data from the supplement of paper PMC8728848.
# Shown is part of a subset that was picked to be rich in the strongest signals.
# Experiments:
# Assay in all cases: glycan array binding signal (z-score within array); higher = stronger binding
# Details in all cases: glycan notation: IUPAC condensed, linker removed
# [1] = target: Fuc(a1-2)Gal(b1-3)[Fuc(a1-4)]GlcNAc(b1-2)Man(a1-3)[Fuc(a1-2)Gal(b1-3)[Fuc(a1-4)]GlcNAc(b1-2)Man(a1-3)]Man(b1-4)GlcNAc(b1-4)GlcNAc
# In short: (§1)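 Negative Z-scores can be read as non-binding. The Z-score is calculated within each array and then averaged across arrays of one protein sequence at different concentrations or buffers and across linkers. Arrays, 3228 in all, were curated from the Consortium for Functional Glycomics database and kept only where the protein sequence was available.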
# [2] = target: Fuc(a1-2)Gal(b1-4)Fuc(a1-3)]GlcNAc(b1-2)Man(a1-3)[Fuc(a1-2)Gal(b1-4)[Fuc(a1-3)]GlcNAc(b1-2)Man(a1-6)]Man(b1-4)GlcNAc(b1-4)GlcNAc
# In short: as §1
# [3] = target: Fuc(a1-2)Gal(b1-4)GlcNAc(b1-3)[Fuc(a1-3)[Gal(b1-4)]GlcNAc(b1-6)]Gal(b1-4)Glc
# In short: as §1
# [4] = target: Fuc(a1-2)Gal(b1-4)GlcNAc6S
# In short: as §1
# [5] = target: Fuc(a1-2)Gal(b1-4)[Fuc(a1-3)]GlcNAc(b1-3)GalNAc
# In short: as §1
# [6] = target: Fuc(a1-2)[Gal(a1-3)]Gal(b1-4)[Fuc(a1-3)]Glc
# In short: as §1
# [7] = target: Fuc(a1-2)[GalNAc(a1-3)]Gal(b1-3)GlcNAc(b1-2)Man(a1-3)[Fuc(a1-2)[GalNAc(a1-3)]Gal(b1-3)GlcNAc(b1-2)Man(a1-6)]Man(b1-4)GlcNAc(b1-4)[Fuc(a1-6)]GlcNAc
# In short: as §1
# [8] = target: Fuc(a1-2)[GalNAc(a1-3)]Gal(b1-4)GlcNAc
# In short: as §1
# [9] = target: Gal(a1-3)Gal(b1-3)GlcNAc
# In short: as §1
# [10] = target: Gal(a1-4)Gal(b1-4)Glc
# In short: as §1
# [11] = target: Gal(a1-4)Gal(b1-4)GlcNAc(b1-2)Man(a1-3)[Gal(a1-4)Gal(b1-4)GlcNAc(b1-2)Man(a1-6)]Man(b1-4)GlcNAc(b1-4)GlcNAc
# In short: as §1
# [12] = target: Gal(b1-3)[Fuc(a1-4)]GlcNAc(b1-2)Man
# In short: as §1
# [13] = target: Gal(b1-4)Gal
# In short: as §1
# [14] = target: Gal(b1-4)GlcNAc(a1-6)Gal(b1-4)GlcNAc
# In short: as §1
# [15] = target: Gal(b1-4)GlcNAc(b1-2)Man(a1-3)[Gal(b1-4)GlcNAc(b1-2)Man(a1-6)]Man(b1-4)GlcNAc(b1-4)GlcNAc
# In short: as §1
# [16] = target: Gal(b1-4)GlcNAc(b1-2)Man(a1-6)Man(b1-4)GlcNAc(b1-4)GlcNAc
# In short: as §1
# [17] = target: Gal(b1-4)GlcNAc(b1-3)Gal(b1-4)Glc
# In short: as §1
# [18] = target: Gal(b1-4)GlcNAc(b1-3)Gal(b1-4)GlcNAc(b1-2)Man(a1-3)[Gal(b1-4)GlcNAc(b1-3)Gal(b1-4)GlcNAc(b1-2)Man(a1-6)]Man(b1-4)GlcNAc(b1-4)GlcNAc
# In short: as §1
# [19] = target: Gal(b1-4)GlcNAc(b1-3)[Fuc(a1-3)GlcNAc(b1-6)]Gal(b1-4)Glc
# In short: as §1
# [20] = target: Gal3S4S(b1-4)GlcNAc
# In short: as §1
# [21] = target: Gal3S6S(b1-4)GlcNAc6S
# In short: as §1
# [22] = target: Gal6S(b1-3)GlcNAc
# In short: as §1
# [23] = target: GalNAc(b1-3)Gal(a1-4)Gal(b1-4)GlcNAc
# In short: as §1
# [24] = target: GalNAc(b1-3)GlcNAc
# In short: as §1
# [25] = target: GalNAc(b1-4)Gal(b1-4)Glc
# In short: as §1
# [26] = target: GalNAc3S(b1-4)GlcNAc
# In short: as §1
# [27] = target: GalNAc3S(b1-4)[Fuc(a1-3)]GlcNAc
# In short: as §1
# [28] = target: GalNAc4S6S(b1-4)GlcNAc
# In short: as §1
# [29] = target: GlcNAc(b1-2)Man(a1-3)[GlcNAc(b1-2)Man(a1-6)]Man(b1-4)GlcNAc(b1-4)[Fuc(a1-6)]GlcNAc
# In short: as §1
# [30] = target: GlcNAc(b1-2)[GlcNAc(b1-4)]Man(a1-3)[GlcNAc(b1-4)][GlcNAc(b1-2)Man(a1-6)]Man(b1-4)GlcNAc(b1-4)GlcNAc
# In short: as §1
# [31] = target: GlcNAc(b1-3)Gal(b1-4)GlcNAc
# In short: as §1
# [32] = target: GlcNAc(b1-3)Gal(b1-4)GlcNAc(b1-3)Gal(b1-4)GlcNAc(b1-3)Gal(b1-4)GlcNAc(b1-3)Gal(b1-4)GlcNAc(b1-2)[GlcNAc(b1-3)Gal(b1-4)GlcNAc(b1-3)Gal(b1-4)GlcNAc(b1-3)Gal(b1-4)GlcNAc(b1-3)Gal(b1-4)GlcNAc(b1-6)]Man(a1-6)[GlcNAc(b1-3)Gal(b1-4)GlcNAc(b1-3)Gal(b1-4)GlcNAc(b1-3)Gal(b1-4)GlcNAc(b1-3)Gal(b1-4)GlcNAc(b1-2)Man(a1-3)]Man(b1-4)GlcNAc(b1-4)[Fuc(a1-6)]GlcNAc
# In short: as §1
# [33] = target: GlcNAc(b1-4)Gal(b1-4)GlcNAc
# In short: as §1
# [34] = target: GlcNAc(b1-6)GalNAc
# In short: as §1
# [35] = target: Man(a1-2)Man(a1-3)[Man(a1-6)]Man(a1-6)[Man(a1-2)Man(a1-3)]Man(b1-4)GlcNAc(b1-4)GlcNAc
# In short: as §1
# [36] = target: Neu5Ac(a2-3)Gal(b1-3)[Fuc(a1-4)]GlcNAc
# In short: as §1
# [37] = target: Neu5Ac(a2-3)Gal(b1-4)[Fuc(a1-3)]GlcNAc
# In short: as §1
# [38] = target: Neu5Ac(a2-3)Gal(b1-4)[Fuc(a1-3)]GlcNAc(b1-6)[Neu5Ac(a2-3)Gal(b1-3)]GalNAc
# In short: as §1
# [39] = target: Neu5Ac(a2-6)Gal
# In short: as §1
# [40] = target: Neu5Ac(a2-6)Gal(b1-4)GlcNAc(b1-2)Man(a1-3)Man(b1-4)GlcNAc(b1-4)GlcNAc
# In short: as §1
# [41] = target: Neu5Ac(a2-6)Gal(b1-4)GlcNAc(b1-2)Man(a1-6)[Gal(b1-4)GlcNAc(b1-2)Man(a1-3)]Man(b1-4)GlcNAc(b1-4)GlcNAc
# In short: as §1
# [42] = target: Neu5Ac(a2-6)Gal(b1-4)GlcNAc(b1-3)Gal(b1-4)GlcNAc(b1-3)Gal(b1-4)GlcNAc(b1-2)Man(a1-3)[Neu5Ac(a2-6)Gal(b1-4)GlcNAc(b1-3)Gal(b1-4)GlcNAc(b1-3)Gal(b1-4)GlcNAc(b1-2)Man(a1-6)]GalNAc
# In short: as §1
# [43] = target: Neu5Ac(a2-6)Gal(b1-4)GlcNAc(b1-3)Gal(b1-4)GlcNAc(b1-6)[Gal(b1-3)]GalNAc
# In short: as §1
# [44] = target: Neu5Ac(a2-6)Gal(b1-4)GlcNAc(b1-3)[Neu5Ac(a2-6)Gal(b1-4)GlcNAc(b1-6)]GalNAc
# In short: as §1
# [45] = target: Neu5Ac(a2-6)Gal(b1-4)GlcNAc(b1-6)GalNAc
# In short: as §1
# [46] = target: Neu5Ac(a2-6)GlcNAc(b1-4)GlcNAc
# In short: as §1
# [47] = target: Neu5Ac(a2-8)Neu5Ac(a2-3)[GalNAc(b1-4)]Gal(b1-4)Glc
# In short: as §1
# [48] = target: Neu5Ac(a2-8)Neu5Ac(a2-8)Neu5Ac(a2-3)Gal(b1-4)Glc
# In short: as §1
# [49] = target: Neu5Ac(a2-8)Neu5Ac(a2-8)Neu5Ac(a2-8)Neu5Ac(a2-3)[GalNAc(b1-4)]Gal(b1-4)Glc
# In short: as §1
# [50] = target: Neu5Ac9Ac(a2-3)Gal(b1-3)GlcNAc
# In short: as §1
# [51] = target: Neu5Ac9Ac(a2-3)Gal(b1-4)GlcNAc
# In short: as §1
binder,measurement,setting,value
"CC1G-11630 (Coprinopsis cinerea), A8P462 (protein) MTTEAKIKLKAVVYWELVFDYDNSSNTGEITQSYTVKISQTSTRSTFASEVSTTTIDTLTKNNQEVDVGASYGAISANVSASWEHSEEVNNMLEKTTQTSTEDTYTVETEETRSYTIGPGGMLSLFQKHFSGPGMHVAFDVFTTDLELAKERTEIDIDVDVEAIRFVREIRVVYTDIMSEAPGDHVREINGKNPDINYGFNGKFVWLVPEQTRKTAQALTNVEFVSQAESDDRYWDLAAGAGGSNRYLIPVYDTNNKDKIYELALWRSDSYITHDKVKAAGWSGTTGDINSGRGGTYLNLVWKTRHAY",glycan array binding signal (z-score),[1],2.22
same,glycan array binding signal (z-score),[2],1.38
same,glycan array binding signal (z-score),[3],-0.581
same,glycan array binding signal (z-score),[4],0.388
same,glycan array binding signal (z-score),[5],0.411
same,glycan array binding signal (z-score),[6],-0.641
same,glycan array binding signal (z-score),[7],-0.174
same,glycan array binding signal (z-score),[8],-0.601
same,glycan array binding signal (z-score),[9],6.02
same,glycan array binding signal (z-score),[10],0.088
same,glycan array binding signal (z-score),[11],0.102
same,glycan array binding signal (z-score),[12],2.23
same,glycan array binding signal (z-score),[13],1.01
same,glycan array binding signal (z-score),[14],-0.631
same,glycan array binding signal (z-score),[15],-0.378
same,glycan array binding signal (z-score),[16],-0.208
same,glycan array binding signal (z-score),[17],-0.507
same,glycan array binding signal (z-score),[18],2.49
same,glycan array binding signal (z-score),[19],-0.538
same,glycan array binding signal (z-score),[20],3.27
same,glycan array binding signal (z-score),[21],2.52
same,glycan array binding signal (z-score),[22],-0.544
same,glycan array binding signal (z-score),[23],0.165
same,glycan array binding signal (z-score),[24],-0.463
same,glycan array binding signal (z-score),[25],1.99
same,glycan array binding signal (z-score),[26],-0.609
same,glycan array binding signal (z-score),[27],0.036
same,glycan array binding signal (z-score),[28],0.25
same,glycan array binding signal (z-score),[29],-0.33
same,glycan array binding signal (z-score),[30],-0.368
same,glycan array binding signal (z-score),[31],-0.538
same,glycan array binding signal (z-score),[32],5.85
same,glycan array binding signal (z-score),[33],-0.152
same,glycan array binding signal (z-score),[34],-0.182
same,glycan array binding signal (z-score),[35],-0.164
same,glycan array binding signal (z-score),[36],-0.138
same,glycan array binding signal (z-score),[37],-0.567
same,glycan array binding signal (z-score),[38],0.186
same,glycan array binding signal (z-score),[39],-0.074
same,glycan array binding signal (z-score),[40],-0.49
same,glycan array binding signal (z-score),[41],15.9
same,glycan array binding signal (z-score),[42],2.1
same,glycan array binding signal (z-score),[43],0.078
same,glycan array binding signal (z-score),[44],0.001
same,glycan array binding signal (z-score),[45],2.18
same,glycan array binding signal (z-score),[46],-0.717
same,glycan array binding signal (z-score),[47],0.069
same,glycan array binding signal (z-score),[48],-0.108
same,glycan array binding signal (z-score),[49],-0.33
same,glycan array binding signal (z-score),[50],0.279
same,glycan array binding signal (z-score),[51],-0.202
